# Assay results reported in PubChem BioAssay.
# Records with an inconclusive call do not appear. For part of these data: Potency and affinity values are given separately. Active and inactive are the calls of the source. Rule as the data show it: active = fluorescence slope change above about 50%; inconclusive = mostly about 31% to 49%; inactive = weaker than that.
# What was measured:
# [1] = biological target: ATP-dependent translocase ABCB1 (Homo sapiens) (UniProt P08183); test: MDR1 (ABCB1) efflux transporter inhibition, cell-based (AID 377); settings: MDR1-expressing cells, fluorescent substrate accumulation slope; stronger effect = higher value; concentration not given here
# Sequence of ATP-dependent translocase ABCB1 (Homo sapiens) (P08183 whole entry, looked up): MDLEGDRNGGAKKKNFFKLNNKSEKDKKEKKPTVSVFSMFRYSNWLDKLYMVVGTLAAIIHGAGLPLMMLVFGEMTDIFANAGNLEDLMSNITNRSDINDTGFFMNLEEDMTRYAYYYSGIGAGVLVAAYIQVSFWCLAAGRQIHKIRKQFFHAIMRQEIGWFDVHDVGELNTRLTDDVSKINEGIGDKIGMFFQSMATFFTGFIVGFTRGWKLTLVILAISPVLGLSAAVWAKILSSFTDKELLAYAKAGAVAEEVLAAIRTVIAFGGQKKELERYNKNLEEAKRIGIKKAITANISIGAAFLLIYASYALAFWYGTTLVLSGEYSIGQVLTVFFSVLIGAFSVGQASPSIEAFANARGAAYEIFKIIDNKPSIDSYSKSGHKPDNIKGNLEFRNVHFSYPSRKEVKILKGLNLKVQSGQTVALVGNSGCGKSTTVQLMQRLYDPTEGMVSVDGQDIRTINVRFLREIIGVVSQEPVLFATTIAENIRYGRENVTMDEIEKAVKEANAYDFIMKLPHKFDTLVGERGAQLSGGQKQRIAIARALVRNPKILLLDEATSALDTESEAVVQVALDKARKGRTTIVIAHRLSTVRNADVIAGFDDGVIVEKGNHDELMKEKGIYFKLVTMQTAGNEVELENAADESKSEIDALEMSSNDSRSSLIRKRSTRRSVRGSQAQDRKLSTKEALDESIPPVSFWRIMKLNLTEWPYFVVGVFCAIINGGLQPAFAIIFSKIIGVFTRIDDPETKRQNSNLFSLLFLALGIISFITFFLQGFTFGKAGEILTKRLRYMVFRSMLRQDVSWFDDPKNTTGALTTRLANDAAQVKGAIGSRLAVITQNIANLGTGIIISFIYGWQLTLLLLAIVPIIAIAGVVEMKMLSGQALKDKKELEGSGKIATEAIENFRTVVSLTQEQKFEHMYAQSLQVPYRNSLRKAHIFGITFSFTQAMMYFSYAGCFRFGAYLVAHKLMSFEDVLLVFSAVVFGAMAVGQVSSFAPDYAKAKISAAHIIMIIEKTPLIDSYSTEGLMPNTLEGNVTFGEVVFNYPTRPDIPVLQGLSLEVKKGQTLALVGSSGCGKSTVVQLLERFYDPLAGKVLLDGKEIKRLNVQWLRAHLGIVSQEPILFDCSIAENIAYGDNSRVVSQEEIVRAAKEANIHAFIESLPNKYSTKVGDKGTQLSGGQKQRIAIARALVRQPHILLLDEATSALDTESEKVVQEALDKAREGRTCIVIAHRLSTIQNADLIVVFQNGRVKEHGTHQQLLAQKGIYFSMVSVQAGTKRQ
# [2] = polyglutamine-triggered caspase-3 activation inhibitors, cell-based (AID 1583); settings: polyglutamine-induced caspase-3 activation, cell assay; stronger effect = higher value;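 tested at 10 µM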
# [3] = suppressors of polyQ aggregation in yeast, 75Q-TubU reporter (AID 1593); settings: Yeast 75Q polyglutamine aggregation reporter
# [4] = rescue of polyQ-huntingtin neuronal dysfunction in worms, whole organism, C. elegans mechanosensory neurons, N-terminal huntingtin (AID 1599); settings: touch response, stronger effect = higher value
# [5] = inhibitors of mitochondrial cytochrome c release, biochemical, purified mitochondria (AID 1603); settings: stronger effect = lower value;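 also: mouse liver mitochondria challenged with calcium chloride; signal normalized to the plate average as 100%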
# [6] = inhibitors of polyQ protein aggregation (AID 1604); settings: polyglutamine-induced protein aggregation inhibition assay; stronger effect = higher value; tested at 2.5 µM
Structure (SMILES),fluorescence slope change [1],inhibition [2] [%],score [3],rescue above control [4],cytochrome c release ratio [5],inhibition of aggregation [6] [%]
COC(=O)Nc1nc2ccc(Sc3ccccc3)cc2[nH]1,52.1% (active),20.4,0.64,-1.52,0.87,6.35
NC(=NCCCCCCN=C(N)/N=C(\N)Nc1ccc(Cl)cc1)/N=C(\N)Nc1ccc(Cl)cc1,250% (active),66.8,0.16,0,12.9,79.3
O=C1NCC2(CCN(CCc3ccccc3)CC2)O1,54.1% (active),-2.12,1.22,-3.96,1.11,88.9
CCN(CC)CCNC(=O)c1cc(Br)c(N)cc1OC,8.5% (inactive),15.4,1.41,5.76,0.92,24.2
CN(C)[C@@H]1C(=O)C(C(N)=O)=C(O)[C@@]2(O)C(=O)C3=C(O)c4c(O)ccc(Cl)c4[C@@H](O)[C@H]3C[C@@H]12,2.1% (inactive),13.2,0.8,0,2.6,27.8
CCCCOc1ccc(CC(=O)NO)cc1,103% (active),-8.34,1.21,-4.19,1.09,43.1
Cc1cccc(C)c1OCC(C)N (stereo not drawn),24.1% (inactive),-1.28,1.39,0.83,0.86,45.1
Cc1onc(-c2ccccc2Cl)c1C(=O)N[C@@H]1C(=O)N2[C@@H]1SC(C)(C)[C@@H]2C(=O)O,68% (active),-3.1,1.4,1.76,1.27,77
Fc1ccc(C(c2ccc(F)cc2)N2CCN(C/C=C/c3ccccc3)CC2)cc1,70.9% (active),11.9,0.72,11.5,1.24,27
O=C(O)CCC(=O)Nc1ccc(S(=O)(=O)Nc2nccs2)cc1,2.1% (inactive),-5.43,1.2,-4.64,0.78,100
CN(C)CCOC(=O)COc1ccc(Cl)cc1,-15.2% (inactive),6.84,1.08,-6.72,0.96,83.1
CCOC(=O)c1ccc(N)cc1,53.5% (active),-9.37,1.06,-11.4,0.65,53
CCN(CC)CCNC(=O)c1cc(S(C)(=O)=O)ccc1OC,144% (active),6.97,1.47,10,5.94,79.2
CC(NCCC(c1ccccc1)c1ccccc1)c1ccccc1 (stereo not drawn),200% (active),36.8,1.04,0,0.33,-3.7
O=C(COc1ccc(Cl)cc1)N1CCN(Cc2ccc3c(c2)OCO3)CC1,134% (active),60.9,1.15,29.5,1.17,63.9
CCN(CC)CCNC(=O)c1cc(Cl)c(N)cc1OC,27.9% (inactive),-5.58,1.42,-6.22,1.15,25.8
CC(=O)OCC1=C(C(=O)O)N2C(=O)[C@@H](NC(=O)CSc3ccncc3)[C@H]2SC1,13.4% (inactive),-8.64,1.04,-6.1,1.02,71.9
CCCC(C(=O)OCCN(CC)CC)(c1ccccc1)c1ccccc1,180% (active),-4.65,1.32,-2.09,2.6,77
C[C@](N)(Cc1ccc(O)c(O)c1)C(=O)O,52.1% (active),10.4,1.25,10.7,1.01,31.7
O=C(Cn1ccnc1[N+](=O)[O-])NCCO,10% (inactive),-0.7,1.21,-3.38,0.82,62.1
NNc1nncc2ccccc12,71.4% (active),24,1.45,-2.16,0.9,-30.3
O=C(O)c1ccccc1Nc1cccc(C(F)(F)F)c1,92.3% (active),-0.73,-0.37,3.52,1.3,73.1
CN1CCN(CCCN2c3ccccc3Sc3ccc(Cl)cc32)CC1,65.3% (active),88.9,1.36,0,2.91,74.6
CN(C)CCC=C1c2ccccc2C=Cc2ccccc21,73% (active),-2.52,1.44,5.55,1.17,84.1
Nc1ccc(S(=O)(=O)Nc2ccccn2)cc1,12.6% (inactive),-3.18,1.17,5.7,0.88,24.2
O=NN(CCCl)C(=O)NCCCl,11.5% (inactive),-31.5,0.3,5.39,0.91,72.2
CC(=O)Nc1ccc(O)cc1,29.1% (inactive),-1.78,1.1,12.7,1.05,74.9
CCN(CC)CCOC(=O)C(Cc1cccc2ccccc12)CC1CCCO1 (stereo not drawn),91.9% (active),-17.5,1.25,1.39,1.11,22.2
